Screening data as filed in PubChem BioAssay.
Pf growth 96h: Primary qHTS for delayed death inhibitors of the malarial parasite plastid, 96 hour incubation. P. falciparum luciferase reporter growth, 96 h. Potency, µM (doses to about 28.7 µM), without a hit: at the highest dose activity change, negative = inhibition, usual class: inhibitors. 320,000 compounds, 6.9% hits. AID 504834, 2011; also: potency is read from the fitted curve at half-maximal effect; % is scaled to controls: 0 for no effect and ±100 for the full control effect
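Erythrocytes infected with luciferase-expressing P. falciparum were dispensed at 2% hematocrit and 0.05% parasitemia (final), then incubated with compounds 96 hours at 37 C in 5% CO2. Luminescence after detection reagent addition reported growth.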
Pf growth 48h: Primary qHTS for delayed death inhibitors of the malarial parasite plastid, 48 hour incubation. 310,000 compounds, 5.9% hits. Potency, µM (titrated, usually from 28.7 µM), for inactives: top-dose activity change, negative = inhibition, most hits filed as inhibitors. AID 504832, 2011. P. falciparum luciferase growth in erythrocytes, 48 h; also: potency is read from the fitted curve at half-maximal effect; % is scaled to controls: 0 for no effect and ±100 for the full control effect
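Parasite viability was followed by luminescence of a genomically integrated firefly luciferase. Cultures held 0.1% parasitemia at 2% hematocrit (final), incubated under 5% CO2 at 37 C.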
Shiga inhibitor: A qHTS for Small Molecule Inhibitors of Shiga Toxin; AID 2315, 2010; 290,000 compounds, 9.2% hits; inhibition, % at 38.7 µM; Vero cells, Shiga toxin protein synthesis inhibition reporter; in the data active = inhibition mostly above about 28%, no sharp cut-off; inactive = mostly below about 43%; also: 0% is about no effect
HCV inh: qHTS Assay for Inhibitors of Hepatitis C Virus (HCV) | Huh7.5.1 HCVcc-Cre infection, luciferase reporter, 44 h | Potency, µM (titrated, usually from 41.8 µM), inactives show at the top dose activity change, negative = inhibition, usual class: inhibitors | 340,000 compounds, 3.4% hits | AID 651820, 2012; also: potency is read from the fitted curve at half-maximal effect; % is scaled to controls: 0 for no effect and ±100 for the full control effect
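Whole-lifecycle infectious HCVcc-Cre system; cells 1,000/well, compound then virus (~0.5 moi) added 4 h after plating, 44 h culture. Luciferase read 15 sec following 15 min substrate incubation, room temp.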
Cycloheximide cs: Cycloheximide Counterscreen for Small Molecule Inhibitors of Shiga Toxin | cell reporter, cycloheximide protein synthesis inhibition counterscreen | max response, % | 300,000 compounds, 12% hits | AID 2314, 2010; in the data active = max response mostly above about 13%, no sharp cut-off; inactive = mostly below about 14%; also: read at 38.3 µM for the half of the compounds with a filed dose; 0% is about no effect
HCMV antiviral: qHTS Assay for inhibitors of the human cytomegalovirus (HCMV); HFF cells, HCMV-luciferase reporter, 72 h; active compounds read low; activity change, negative = inhibition, % at 57.5 µM; 410,000 compounds, 4.5% hits; in the data active = activity change below about -60%; inconclusive = no clear call, values can overlap the other calls; inactive = above about -39%; also: % is scaled to controls: 0 for no effect and ±100 for the full control effect
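Luciferase read-out from HCMV-luciferase-infected HFFs (MOI 1 PFU/cell) 72 h post infection at 37C; compounds added after 16 h cell attachment; activity normalized between buffer-only basal and Salinomycin (10uM) inhibitor controls.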
An asterisk follows results filed as active; u = inconclusive; x = no result shown. This is a sample that favours compounds with a hit; in the whole collection about 21% have one here. Unless noted, calls follow the shape of the dose curve; as a rule, active = well fitted inhibition curve with a large enough effect; inconclusive = small, poorly fitted or top-dose-only effect, or another doubt; inactive = no such curve, though single readings can be large or run the other way.

SMILES	Pf growth 96h	Pf growth 48h	Shiga inhibitor	HCV inh	Cycloheximide cs	HCMV antiviral
Clc1cc(Cl)c(OCC#CI)cc1Cl	13µM*	u	x	x	x	x
Cc1cc(=O)n2c(C(=O)Nc3ccc(C(=O)OC(C)C)cc3)c(C(=O)Nc3ccccc3)sc2n1	u	u	-3	-29%	0	-67*
CCOC(=O)[C@H]1[C@H]2COc3ccc(Cl)cc3[C@@H]2N2C(=O)CN(Cc3ccc(C)cc3)C(=O)[C@@]12C	u	12µM*	x	u	x	2
CCCCC(=O)Nc1ccccc1Oc1ccccc1	10%	-13%	7	-2%	-3	-30
ClCCN(CCCl)c1ccc(C2=NCCc3ccccc32)cc1	x	x	x	u	x	-74*
O=C(CCS(=O)(=O)c1ccc(Cl)cc1)NCCN1C(=O)S/C(=C\c2ccccc2F)C1=O	-11%	-9%	67*	u	34*	-6
CCC(=O)c1cn([C@H](CCC(OC)OC)CC(=O)OC(C)(C)C)cc1CC	u	u	x	-1%	x	6
CS(=O)(=O)c1cccc(Nc2cc3c(cn2)cc(-c2ccccc2)n3Cc2ccccc2)c1	x	x	x	x	x	15
Cc1ccc(NC(=O)CSc2nc3nc(C)cc(C)c3c(=O)[nH]2)cc1	2.3µM*	28%	-30	3%	9	-29
CCN(CC)C(=O)CSc1nnc2nnc3cc(Cl)ccc3n12	7.4µM*	4.7µM*	3	-16%	1	-28
COc1ccccc1CCC(=O)OCC(=O)c1c(N)n(CC(C)C)c(=O)n(C)c1=O	u	-11%	x	-14%	x	-3
COc1ccc(CNCC(O)(c2ccccc2)c2ccc(F)cc2)cc1OC (stereo not drawn)	8.3µM*	7.4µM*	-4	10µM*	7	u
Cc1ccc(NC(=O)CN2C(=O)COc3ccc(S(=O)(=O)N4CCCC4)cc32)cc1C	u	u	-2	-12%	14	44
Cc1ccccc1Cn1ccn(-c2ccc(F)c(F)c2)c(=O)c1=O	x	x	x	x	x	-35
COc1ccc(OCCC(=O)N2CCN(C)CC2)cc1	u	29%	3	10%	5	-10
CCc1ccc(CN(C)Cc2nc(Cc3ccc(OC)c(OC)c3)no2)nc1	5%	u	-6	-3%	-2	100
O=C1N(Cc2cccnc2)C[C@@H]2C[C@@H](c3cccc(C(F)(F)F)c3)N3CCC[C@@]123	10µM*	u	-7	0%	0	-26
COc1cccc(N2CCN(C(=O)C3CCC(=O)N(C4CCCCCC4)C3)CC2)c1 (stereo not drawn)	u	8.3µM*	17	u	12	22
CCCN(CCC)C(=O)Cn1c(=O)n(-c2ccc(CC)cc2)c(=O)c2c3c(sc21)CCC3	x	x	x	x	x	-14
COc1ccc(CNc2ccccc2SC)cc1OC	-52%	x	33	u	37*	u
Cc1c(C(=O)NCC2CCCO2)sc2nc(-c3ccc(F)cc3)cn12 (stereo not drawn)	-7%	-1%	32	-23%	32*	-11
CC(=O)c1ccc(OC(=O)c2cccs2)cc1	24%	7%	-13	6%	-2	-1
Cc1ccc(Sc2ncccc2NC(=O)c2ccccc2Cl)cc1	20%	-3%	27	u	-1	u
CC1=CC(=O)O[C@@H]1[C@@]1(C)C[C@H]2OC(=O)C[C@H]3[C@@H](C)C(=O)C(O)=C1[C@@]23CO	15µM*	13µM*	x	u	x	u
O=C(Nc1ccccc1N1CCOCC1)c1cccc2c(Br)cccc12	-21%	x	8	5.6µM*	9	u
SMILES	Pf growth 96h	Pf growth 48h	Shiga inhibitor	HCV inh	Cycloheximide cs	HCMV antiviral
CN1CCN(NC(=O)c2cc(S(=O)(=O)Nc3ccc(Cl)cc3)ccc2Cl)CC1	10%	4%	-12	25%	8	-34
COc1cc(/C=N/NC(=O)c2ccc(=O)[nH]n2)ccc1O	u	-10%	10	20%	-1	u
CC(C)(C)Cc1nnc(NC(=O)c2ccc3c(c2)OCO3)s1	-28%	0%	48*	9%	44*	64
COc1ccc(-n2c(Cc3cccn3C)nnc2SCC(=O)Nc2ccc(C)cc2C)cc1	6%	u	-15	u	-4	7
Cn1c(=O)n(CCc2ccccc2)c2ccccc21	-1%	54%	x	0%	18*	56
Cc1ccc(CCNC(=O)C2CCCN(S(=O)(=O)c3cccc4nsnc34)C2)cc1 (stereo not drawn)	4.1µM*	x	-2	24%	-1	10
CN(C)c1ccc(/C=N/NC(=S)NCc2ccco2)cc1	56%	23%	23*	-4%	16	-9
Cc1cc(C)cc(NC(=O)Cc2noc3ccccc23)c1	x	x	x	x	x	43
CC(Sc1nc(-c2ccccc2)cc(C(F)(F)F)n1)C(=O)N1CCOCC1 (stereo not drawn)	1.7µM*	u	-6	u	-5	-35
Cc1ccccc1Nc1nc(N)nc(COC(=O)c2ccc(O)cc2)n1	2.6µM*	u	-4	-7%	20*	-6
O=C(CCCN1C(=O)/C(=C/c2cccc(Br)c2)SC1=S)N1CCOCC1	9%	16%	-12	-10%	6	8
O=C(COC(=O)CC1CC2CCC1C2)NCc1ccc(F)cc1 (stereo not drawn)	x	x	x	-15%	x	3
COc1ccc(-n2c3c(cc(C(=O)NCC(=O)c4ccccc4)c2=O)C(=O)CC(C)(C)C3)cc1	-12%	-19%	40	8%	5	23
CCc1cc(C(=O)OCC(=O)N2CCC(c3ccccc3)=N2)sc1C	6%	16%	-13	-20%	-4	-11
CC(C)CC(=O)NC(=S)Nc1nc(-c2cccc3ccccc23)cs1	13µM*	-6%	9	u	-2	-10
COc1ccc(-c2nc(NC(C)=O)sc2-c2ccccc2)cc1	u	u	-2	10µM*	14	-4
Cc1cc(C)cc(OCCSc2nc3ccc(NC(=O)c4ccc5c(c4)OCO5)cc3s2)c1	x	x	x	x	x	0
COC(=O)C1=C(C)N(Cc2ccccc2C(F)(F)F)C(=NCc2cc(OC)c(OC)c(OC)c2)NC1c1ccc(Cl)cc1 (stereo not drawn)	x	x	x	x	x	0
Cc1ccc(C)c(N(C)C(=O)c2cc3c(s2)-c2ccccc2OC3)c1	x	x	x	x	x	8
